Our source for the growth values is PubChem BioAssay (NCI).

Test systems include NCI-H23 lung; NCI-H226 lung; NCI-H322M lung; HOP-62 NSCLC; NCI-H460 lung; A549/ATCC NSCLC; 786-0 renal; COLO 205 colon; DU-145 prostate; K-562 leukemia; MDA-MB-231 breast; RXF 393 renal; SF-268 CNS; SF-295 CNS; SF-539 CNS; UACC-257 melanoma; M14 melanoma; NCI-H522 lung; MALME-3M melanoma.
Assay in all cases: NCI-60 one-dose screen, 48 h (100 = growth as untreated, 0 = no growth, -100 = all killed)
What all share (conditions): 10 µM unless noted

SMILES strings stand for the structures. The panel holds about 83,000 compounds, 20% with a hit somewhere; the sample as a whole holds those more often.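 In brief: 96-well plates, 48 h treatment, single concentration, percent growth endpoint.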 Unmarked numbers belong to inactive results. Calls of active or inactive are those of the source. The calls were made as follows: active = growth percent below 10; inactive = the rest.

Regarding `NC(N)=Nc1ccc(Oc2cccc(Oc3ccc(Cl)c(C(F)(F)F)c3)c2)cn1`, the growth in the assay on NCI-H23 lung was -83.5% (active); in the assay on NCI-H226 lung, -73.4% (active); in the assay on NCI-H322M lung, -6.46% (active); in the assay on HOP-62 NSCLC, -56% (active); in the assay with NCI-H460 lung, -78.8% (active); with A549/ATCC NSCLC, -67.1% (active). The growth was -82% (active) in the assay on 786-0 renal; -68.2% (active) in the assay on COLO 205 colon; -91.9% (active) in the assay on DU-145 prostate; -54.7% (active) in the assay on K-562 leukemia; -82.9% (active) in the assay on MDA-MB-231 breast; 7.96% (active) in the assay on RXF 393 renal. In addition, the growth with SF-268 CNS is 64.9%; in the assay with SF-295 CNS it was -93.5% (active); in the assay with SF-539 CNS, -79.7% (active); in the assay on UACC-257 melanoma, -56% (active); in the assay on M14 melanoma, -84.3% (active).
Regarding `Cc1ccc2sc3c(c2c1)OC(N)=C(C#N)C3c1ccc(Cl)cc1` (stereo unspecified), the growth in the assay on NCI-H23 lung was 86.2%; with NCI-H226 lung it was 68%; in the assay on NCI-H322M lung it was 99%; in the assay with HOP-62 NSCLC, 79.6%; in the assay with NCI-H460 lung, 56.2%; in the assay on NCI-H522 lung it was 58.2%. Also, the growth with A549/ATCC NSCLC is 96.9%; in the assay with 786-0 renal, 102%; in the assay with COLO 205 colon, 96.7%; with DU-145 prostate, 76.8%; in the assay on MALME-3M melanoma, 71.5%; with MDA-MB-231 breast, 65.2%. The growth was 50.6% in the assay on RXF 393 renal; 89.3% in the assay with SF-268 CNS; 74% in the assay on SF-295 CNS; 70.8% in the assay on SF-539 CNS; 89.8% in the assay with UACC-257 melanoma; 64.5% in the assay with M14 melanoma.
Consider `CC[C@]12C=CCN3CC[C@@]4(c5cc(NC(=O)COc6cc(O)c7c(=O)cc(-c8ccccc8)oc7c6)c(OC)cc5N(C)[C@H]4[C@@](O)(C(=O)OC)[C@@H]1OC(C)=O)[C@@H]32`, for which the growth with NCI-H23 lung is -92.9% (active); in the assay on NCI-H226 lung it was -70.4% (active); in the assay with NCI-H322M lung it was -51.8% (active); with HOP-62 NSCLC, -73.6% (active); in the assay on NCI-H460 lung, -57.7% (active); in the assay with NCI-H522 lung, -49.7% (active). For the same compound, the growth in the assay on A549/ATCC NSCLC was -68.5% (active); in the assay with 786-0 renal, -59.9% (active); in the assay on COLO 205 colon it was -81% (active); in the assay with DU-145 prostate, -33.6% (active); in the assay with K-562 leukemia it was -1.41% (active); in the assay on MDA-MB-231 breast it was -58.3% (active). Moreover, the growth is -92.1% (active) in the assay on RXF 393 renal; -60.6% (active) in the assay with SF-268 CNS; -85.3% (active) in the assay with SF-295 CNS; -77.1% (active) in the assay with SF-539 CNS; -76.1% (active) with UACC-257 melanoma; -75.4% (active) in the assay on M14 melanoma.
On to `O=C(Cn1cc[n+](CC(=O)c2ccc(-c3ccccc3)cc2)c1)Nc1cccc2cccnc12`, for which the growth with NCI-H23 lung was 76.8%; in the assay with NCI-H226 lung, 83.7%; with NCI-H322M lung, 95.7%; with HOP-62 NSCLC, 88.4%; in the assay with NCI-H460 lung, 87.8%; in the assay with NCI-H522 lung, 42.3%. In addition, the growth with A549/ATCC NSCLC is 88.1%; with 786-0 renal, 95.8%; in the assay with COLO 205 colon it was 74.2%; in the assay on DU-145 prostate it was 86.4%; in the assay with K-562 leukemia, 50.5%; in the assay with MDA-MB-231 breast, 73.1%. Also, the growth was 98.3% with RXF 393 renal; 65.5% in the assay on SF-268 CNS; 102% in the assay with SF-295 CNS; 79.1% with SF-539 CNS; 34.4% in the assay on UACC-257 melanoma; 85% with M14 melanoma.
As to `CC1(COc2ccc3ncc(C#Cc4cncc(C(=O)Nc5cccc(C(F)(F)F)c5)c4)n3n2)COC1`, the growth in the assay on NCI-H23 lung was 60.9%; in the assay with NCI-H226 lung, 25%; with NCI-H322M lung, 95.9%; in the assay with HOP-62 NSCLC, 63.7%; in the assay with NCI-H460 lung it was 85.4%; with A549/ATCC NSCLC it was 88.3%. Also, the growth with 786-0 renal was 97.9%; with COLO 205 colon, 80.7%; in the assay on DU-145 prostate it was 91.1%; in the assay on K-562 leukemia, 47.8%; in the assay with MALME-3M melanoma it was 71.1%; in the assay with MDA-MB-231 breast it was 44.5%. The growth in the assay with RXF 393 renal is -4.67% (active); in the assay with SF-268 CNS, 76.1%; with SF-295 CNS, 79.6%; in the assay with SF-539 CNS, 60.1%; with UACC-257 melanoma, 98.1%; in the assay with M14 melanoma, 78%.
In the case of `CC(C)(C)c1ccc(C(=O)Nc2nc3ccc(O)cc3s2)cc1`, the growth is 54.8% with NCI-H23 lung; 53.5% in the assay with NCI-H226 lung; 54.8% with NCI-H322M lung; 82.9% in the assay with HOP-62 NSCLC; 19.1% with NCI-H460 lung; 38.4% in the assay on A549/ATCC NSCLC. Besides, the growth in the assay with 786-0 renal was 2.03% (active); in the assay with COLO 205 colon, 8.14% (active); in the assay on DU-145 prostate, 48.2%; in the assay with K-562 leukemia it was 8.79% (active); in the assay on MDA-MB-231 breast it was 69.5%; in the assay on RXF 393 renal it was 46.3%. In addition, the growth is 55.9% in the assay with SF-268 CNS, 3.43% (active) with SF-295 CNS, 38.1% with SF-539 CNS and 31.8% with UACC-257 melanoma.
With `Nc1nc(N)c2c(n1)NC(c1ccc(C(F)(F)F)cc1)CC(c1ccc(Nc3nc(NCCO)nc(N4CCOCC4)n3)cc1)=N2` (stereo unspecified), the growth in the assay with NCI-H23 lung is 72.8%; in the assay with NCI-H226 lung it was 70.2%; in the assay with NCI-H322M lung it was 95.6%; in the assay with HOP-62 NSCLC, 47.1%; with NCI-H460 lung, 48.3%; in the assay on NCI-H522 lung it was 52.5%. In addition, the growth was 74.4% with A549/ATCC NSCLC; 62.7% with 786-0 renal; 71.1% in the assay with COLO 205 colon; 79.2% in the assay on DU-145 prostate; 17.9% with K-562 leukemia; 80.8% in the assay on MDA-MB-231 breast. The growth with RXF 393 renal is 67.9%; with SF-268 CNS, 63.6%; with SF-295 CNS, 73.2%; in the assay on SF-539 CNS, 75.3%; with UACC-257 melanoma it was 80.2%; in the assay on M14 melanoma it was 71.7%.
For `COc1cccc(C(=O)Nc2cccc(C#Cc3cccc4[nH]nc(N)c34)c2)c1`, the growth with NCI-H23 lung is 66.7%; in the assay with NCI-H226 lung it was 49.2%; with NCI-H322M lung it was 84.2%; in the assay on HOP-62 NSCLC it was 63.4%; in the assay on NCI-H460 lung it was 44.8%; with NCI-H522 lung, 21.1%. Further, the growth with A549/ATCC NSCLC was 51.1%; in the assay with 786-0 renal, 80.2%; in the assay with COLO 205 colon it was 67.6%; in the assay on DU-145 prostate it was 70.8%; in the assay with MALME-3M melanoma, 79.4%; with MDA-MB-231 breast, 38.6%. For the same compound, the growth in the assay with RXF 393 renal is -19.5% (active); in the assay with SF-268 CNS, 53%; in the assay with SF-295 CNS, 54.9%; in the assay on SF-539 CNS, 36.1%; with UACC-257 melanoma, 82.8%; with M14 melanoma it was 32.6%.
